The list is not random: actives were taken first. Their share in the collection is about 9.4%.
Rab9 prom act = Rab9 promoter activation; Huh7 Rab9 promoter-luciferase reporter, luminescence, 24 h; Potency, µM (top dose mostly 9.22 µM), usual class: activators; hit rate 2.8% among 320,000; AID 485297; note: nearly all actives have a fitted effect of over 60% in size
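Luminescence from Amplite-detected luciferase (10 minutes, ambient) reports Rab9 promoter activation. Before that, stable Rab9-luciferase Huh7 cells (1500/well, reduced-serum OP-MEM I plus 10% FBS) were exposed to compound for 24 hours at 37C.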
NPC1 promoter act = activates the NPC1 promoter; Huh7 NPC1 promoter luciferase reporter, 24 h; hit rate 2.4% among 320,000; Potency, µM (titrated, usually from 9.22 µM), usual class: activators; note: nearly all actives have a fitted effect of over 60% in size
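Stable NPC1-promoter luciferase Huh7 line; cpd (DMSO) 24 h, 37 °C, 5% CO2; Amplite luciferase reagent 10 min RT; luminescence readout. qHTS format.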
ELG1 DNA repair = inhibitors of ELG1-dependent DNA repair in HEK293T cells. HEK293T ELG1-luciferase reporter, luminescence, 16 h; DNA damage induced by 5-fluorouridine. Potency, µM (highest dose often 46.1 µM), actives largely listed as inhibitors. hit rate 2.3% among 330,000. AID 504467; note: nearly all actives have a fitted effect of over 55% in size
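In this reporter screen, reduction of luminescence relative to DMSO vehicle indicated activity. Compounds and 5-fluorouridine were added together to 2,000 cells per well, incubated for 16 hr at 37 °C, then developed with ONE-Glo.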
SMN2 splice enh = SMN2 splice variant enhancement; hit rate 2.8% among 210,000; HEK293 SMN2-luciferase splicing reporter, luminescence, 30-36 h; AID 1458; Potency, µM (titrated, usually from 46.1 µM), usual class: activators; note: nearly all actives have a fitted effect of over 55% in size
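qHTS luciferase splicing reporter: luminescence rises when SMN2 exon 7 is included in transfected HEK293 cells. Compound exposure lasted 30-36 h at 37C, with 4.5 mM final sodium butyrate as control, followed by a ONE-Glo read.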
FLuc modulator = counter-screen for miR-21 project: firefly luciferase inhibitors or activators. P08659. purified FLuc, Km substrates, luminescence inhibition. Potency, µM (highest dose often 57.5 µM), usual class: inhibitors. hit rate 6.9% among 360,000. AID 588342; note: nearly all actives have a fitted effect of over 55% in size
Target sequence (P08659 whole entry, looked up): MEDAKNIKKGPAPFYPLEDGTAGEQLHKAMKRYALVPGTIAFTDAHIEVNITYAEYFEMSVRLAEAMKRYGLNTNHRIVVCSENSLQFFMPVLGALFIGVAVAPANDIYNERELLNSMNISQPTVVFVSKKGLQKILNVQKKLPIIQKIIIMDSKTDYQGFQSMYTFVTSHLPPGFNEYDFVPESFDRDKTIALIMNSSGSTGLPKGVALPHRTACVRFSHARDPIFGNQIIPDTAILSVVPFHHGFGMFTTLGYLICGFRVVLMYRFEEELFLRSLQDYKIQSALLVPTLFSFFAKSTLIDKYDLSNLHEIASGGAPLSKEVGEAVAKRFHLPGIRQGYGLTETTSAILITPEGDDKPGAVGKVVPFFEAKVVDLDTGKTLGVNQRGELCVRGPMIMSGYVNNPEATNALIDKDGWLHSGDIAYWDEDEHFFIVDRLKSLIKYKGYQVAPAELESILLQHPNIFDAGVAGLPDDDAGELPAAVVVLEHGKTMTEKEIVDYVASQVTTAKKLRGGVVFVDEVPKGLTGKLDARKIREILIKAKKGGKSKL
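Purified P. pyralis luciferase, 10 nM final, with Km-level 10 uM D-luciferin and 10 uM ATP in 50 mM Tris acetate pH 7.5, 10 mM Mg acetate, 0.01% Tween-20, 0.05% BSA; 6-point qHTS titration about 60 µM downward; luminescence read.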
ELG1 genotox = induces genotoxicity in HEK293T cells with luciferase-tagged ELG1; HEK293T ELG1-luciferase reporter, luminescence, 16 h; Potency, µM (highest dose often 46 µM), actives largely listed as activators; hit rate 1.3% among 330,000; note: nearly all actives have a fitted effect of over 60% in size
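ELG1-luciferase HEK293T cells, 2,000/well; compound pinned in; 16 hr, 37 °C, 5% CO2; ONE-Glo, 30 min RT; luminescence on CCD imager.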
Hits are given with their value; n = inactive; u = inconclusive; x = no result shown; [ ] = another dose, or the depositor's remark. Calls come from the whole dose curve; as a rule, active = well fitted curve in the direction sought with a large enough effect; inconclusive = small, poorly fitted or top-dose-only effect, or another doubt; inactive = no such curve, though single readings can be large; an effect the other way counts as inactive or inconclusive.

SMILES | Rab9 prom act | NPC1 promoter act | ELG1 DNA repair | SMN2 splice enh | FLuc modulator | ELG1 genotox
COc1ccc(-c2nc3ccccc3s2)cc1NC(=O)c1ccccc1OC | x | x | x | u | 10.7µM | x
O=C(/C=C/Nc1ccccc1)c1ccccc1 | 1µM | 0.562µM | u | 11.2µM | 0.338µM | u
Cc1[nH]n(-c2ccccc2)c(=O)c1C(c1ccccc1C(=O)O)c1c(C)[nH]n(-c2ccccc2)c1=O | n | n | n | n | n | n
Cc1ccc(C(=O)N/N=C2\CCc3ccccc32)c(C)c1 | 2.2µM | u | u | 0.79µM | 4.8µM | 2.3µM
O=c1c2c3c(sc2n(Cc2ccc(F)cc2Cl)c(=O)n1-c1ccc(Cl)cc1)CCC3 | x | x | x | x | n | x
O=C1OC(Cc2ccccn2)C(O)=C1C1=NCCCCN1 (stereo not given) | 2.24µM | 2.24µM | u | 10µM | u | u
C=CCn1c(C)cc(-c2csc(NC(=O)C3=COCCO3)n2)c1C | 1.6µM | 2.2µM | u | x | 9.5µM | u
Cc1ccc(C(=O)Nc2ccc3nc(C)sc3c2)s1 | 1.8µM | 2.2µM | u | 13µM | 6.7µM | u
CCC(=O)Nc1cccc(-n2nnnc2SCC(=O)N2CCCCC2)c1 | u | n | n | n | n | n
O=C(Nc1ccc(NC(=O)C2CCCCC2)nc1)c1cccc(F)c1 | n | n | u | x | n | n
C=CCSC1=N/C(=C\c2ccsc2)C(=O)S1 | n | n | n | n | u | n
O=C(O)c1cccc2cccc(-c3cccc4cccc(C(=O)O)c34)c12 | x | x | x | n[9.22 µM] | x | x
CCn1cc(C(=O)NCc2ccc(F)cc2)c(=O)c2cc(S(=O)(=O)N(C)C)ccc21 | x | x | x | n | n | x
Cc1ccnc(NC(=O)c2ccc(Cl)c(S(=O)(=O)N3CCCC3)c2)c1 | u | u | n | x | 19µM | u
COc1cccc(C(=O)Nc2ccc(F)c(F)c2F)c1 | u | u | u | u | 17µM | u
COc1ccc(N/C=C2\CCOC2=O)cc1 | n | n | n | n | n | n
CNC(=O)c1c(NC(=O)c2cccc(C)c2)sc2c1CCC2 | u | u | u | x | 21µM | u
CCOc1ccc(C(=O)Nc2ccc3oc(-c4cccc5ccccc45)nc3c2)cc1 | x | x | x | n | n | x
O=C(Cc1csc2ccccc12)NCc1cccc(Br)c1 | x | x | x | n | u | x
O=S(=O)(c1ccc2c(c1)CCN2)N1CCCCCC1 | x | x | x | n | n | x
COc1ccc(-n2nc(C(=O)NCC(=O)N3CCN(c4ccccc4)CC3)c3ccccc3c2=O)cc1OC | n | u | n | x | 0.85µM | n
Cc1ccc(Cl)cc1-n1ncc2c(N3CCN(Cc4ccccc4)CC3)ncnc21 | x | x | x | x | n | x
CCOc1ccc(CNc2cc(C)nc3nc(-c4cccc(C)c4)nn23)cc1OC | x | x | x | x | 5.36µM | x
CCC(Sc1nc2nccnc2c(=O)n1Cc1ccc(OC)cc1)C(=O)NC1CCCCC1 (stereo not given) | x | x | x | x | n | x
O=C(Nc1cccc(-c2cn3ccccc3n2)c1)c1cccc(Cl)c1 | n | n | u | n | 2.4µM | n
SMILES | Rab9 prom act | NPC1 promoter act | ELG1 DNA repair | SMN2 splice enh | FLuc modulator | ELG1 genotox
COC(=O)c1ccc(NC(c2ccc(Cl)cc2)P(=O)(OC)OC)cc1 (stereo not given) | n | n | u | n | 27µM | n
Cc1scc(C(=O)N/N=C/c2ccc(Cl)s2)c1C | 2.2µM | 3.5µM | u | 18µM | 3µM | u
CCCN(C(=O)c1sc2nc3n(c(=O)c2c1C)CCCC3)c1ccccc1C | x | x | x | x | n | x
CC(=O)c1cccc(Nc2nc(-c3cccc([N+](=O)[O-])c3)cs2)c1 | n | n | u | 11µM | n | 1.5µM
O=C(Oc1ccc(-c2ccccc2)cc1)N1CCOCC1 | 2µM | 2.82µM | u | u | 21.3µM | u
CCOC(=O)c1c2c3c(cccc3[nH]c1=O)C(=O)c1ccccc1-2 | n | n | n | n | n | n
Cn1c(=O)oc2cc(S(=O)(=O)NCCC(=O)Nc3ccc(F)cc3F)ccc21 | x | x | x | n | n | x
CCOc1cc(C(=S)N2CCCC2)ccc1OCC(=O)Nc1c(C)cc(C)cc1C | n | n | 20.6µM | n | n | n
Cc1ccc2nc(/C=C/c3cccc(F)c3)ccc2c1 | 2µM | 3.5µM | u | 10µM | 1.2µM | 1.8µM
CC(C)(C)c1ccc(Cn2ccc(-c3ccc4c(c3)OCO4)n2)cc1 | n | n | u | n | 26.9µM | n
COc1ccc(CCNC(=O)c2cnc3ccc(C)cn3c2=O)cc1 | x | x | x | n | n | x
COc1ccc(C(=O)Nc2cccc(OC(=O)c3ccc(C)c(C)c3)c2)cc1 | n | u | u | u | 11µM | n
COc1ccc(CCNc2oc(COc3ccccc3Cl)nc2C#N)cc1OC | n | n | 23µM | n | n | n
CCOc1ccc(C(=S)NC2CCCCC2)cc1OCC | n | n | n | x | u | n
Cc1ccc2cccc(OCc3cccc([N+](=O)[O-])c3)c2n1 | n[1.84 µM] | n | n | x | n | n
CCN(c1ncnc2c1cnn2-c1cccc(Cl)c1)C1CCCCC1 | x | x | x | x | 3.8µM | x
CC1CCN(C(=O)CSc2nnc3c(n2)[nH]c2ccccc23)CC1 | n | n | n | x | n | n
CC(=O)Nc1ccc(-c2nc3cc(Cl)ccc3o2)cc1 | 0.79µM | 0.5µM | u | x | 1.3µM | 2.1µM
Cc1nn2c(=O)cc(COc3ccc(/C=C(\C#N)C(=O)Nc4ccc(F)cc4)cc3)nc2s1 | x | x | x | n | n | x
CCn1nc(C)c(/C=N/NC(=O)c2c[nH]c3ccccc23)c1C | 3.5µM | u | u | 18µM | u | u
COc1ccc(/C=C2\CCC(C3CCCC3)C2=O)cc1OC (stereo not given) | n | u | u | x | 10.7µM | u
Nc1cc(C(=O)O)c(O)c(S(=O)(=O)O)c1 | x | x | x | n | x | x
COc1ccc(-n2c(-c3ccc(Br)cc3)c[n+]3c2SC(C)C3)cc1 (stereo not given) | n | n | 5.8µM | n | n | n
COc1ccc(-c2csc(NC(=O)c3ccccc3Br)c2C(=O)O)cc1 | n | n | n | x | u | n
O=C(O)/C(Cc1ccc([N+](=O)[O-])cc1)=N/O | x | x | x | n[9.22 µM] | x | x
O=C(O)c1ccc(N2C(=O)CC(SC(=Nc3ccccc3)Nc3ccccc3)C2=O)cc1 (stereo not given) | n | n | n | n | n | n
CCN(CC)S(=O)(=O)N1CCC(C(=O)NC2CCCc3ccccc32)CC1 (stereo not given) | n | n | 16µM | n | n | n
Cc1cc(C)c2c(N)c3cccc(C)c3nc2n1 | n | n | u | 18µM | n | n

Assay outcomes from PubChem BioAssay.
